The values that follow come from PubChem BioAssay AID1259349 (Broad Institute, 2017).

Screen size: about 17,000 compounds; about 1,100 (6.5%) were called active.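 The calls were made as follows: active = z-score of -3 or lower, meaning strong loss of probe binding signal; inactive = the rest.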 The sample as a whole holds a higher share of actives than the screen did.

Insulin-degrading enzyme (Homo sapiens), sequence (P14735 42-1019 limits assumed): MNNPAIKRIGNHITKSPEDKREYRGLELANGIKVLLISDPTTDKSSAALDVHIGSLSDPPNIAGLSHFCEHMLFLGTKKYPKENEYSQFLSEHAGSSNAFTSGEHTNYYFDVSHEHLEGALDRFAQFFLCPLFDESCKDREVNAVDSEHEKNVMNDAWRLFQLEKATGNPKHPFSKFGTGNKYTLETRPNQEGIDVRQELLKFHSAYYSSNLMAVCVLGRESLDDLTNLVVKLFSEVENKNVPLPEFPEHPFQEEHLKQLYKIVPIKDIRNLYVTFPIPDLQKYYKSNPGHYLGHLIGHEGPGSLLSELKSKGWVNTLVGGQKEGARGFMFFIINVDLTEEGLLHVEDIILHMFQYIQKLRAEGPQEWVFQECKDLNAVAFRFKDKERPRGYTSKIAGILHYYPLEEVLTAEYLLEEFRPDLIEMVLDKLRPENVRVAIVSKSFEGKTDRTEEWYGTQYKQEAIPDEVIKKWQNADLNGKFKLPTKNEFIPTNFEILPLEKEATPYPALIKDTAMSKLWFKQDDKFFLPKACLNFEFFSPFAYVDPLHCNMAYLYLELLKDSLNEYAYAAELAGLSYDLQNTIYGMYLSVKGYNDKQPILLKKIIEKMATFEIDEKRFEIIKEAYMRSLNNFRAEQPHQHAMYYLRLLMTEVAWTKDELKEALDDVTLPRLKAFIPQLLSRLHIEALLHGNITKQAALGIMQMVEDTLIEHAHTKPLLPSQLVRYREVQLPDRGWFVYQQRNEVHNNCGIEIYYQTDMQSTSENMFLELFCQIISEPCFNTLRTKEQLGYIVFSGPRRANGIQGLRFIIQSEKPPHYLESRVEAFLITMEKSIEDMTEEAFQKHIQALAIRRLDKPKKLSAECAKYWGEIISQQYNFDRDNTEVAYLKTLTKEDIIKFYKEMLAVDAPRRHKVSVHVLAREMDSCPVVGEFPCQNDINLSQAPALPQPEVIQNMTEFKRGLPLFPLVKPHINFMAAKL

This test concerns the target Insulin-degrading enzyme (Homo sapiens) (UniProt P14735). Put plainly: displacers of FL-6b probe from IDE – biochemical, fluorescence anisotropy, probe displacement, primary screen (AID 1259349).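 Also: His-tagged human IDE residues 42-1019 made in E. coli with 30 nM FL-6b probe.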 To be noted: purified IDE, FL-6b probe fluorescence polarization; at 20 µM; stronger effect = lower value.
Take `O=C(Cc1ccccc1)N1CCCCN2[C@H](CO)[C@H](c3ccc(C#Cc4ccccc4)cc3)[C@H]2C1`: the z-score was -1.93 (inactive).
For `O=C(Cc1ccccn1)N1CCCCN2[C@@H](CO)[C@@H](c3ccc(C#Cc4ccccc4)cc3)[C@@H]2C1`, the z-score was -6.91 (active).
For `COC(=O)[C@@H]1[C@@H](CO)[C@@H]2Cn3c(ccc(-c4cccc(C(=O)N(C)C)c4)c3=O)[C@H]1N2C(=O)NC(C)C`, the z-score was -0.64 (inactive).
Turning to `O=C(Cc1ccncc1)N1CCCCN2[C@@H](CO)[C@H](c3ccc(C#CC4(O)CCCC4)cc3)[C@@H]2C1`, the z-score is 1.31 (inactive).
Consider `O=C(Cc1ccccn1)N1CCCCN2[C@H](C1)[C@H](c1ccc(-c3ccccc3F)cc1)[C@@H]2CO`, for which the z-score was -1.94 (inactive).
